# Bioassay records (PubChem)
# ABHD5-PLIN5 inh: ABHD5-PLIN5 protein interaction inhibition. Q00G26+Q8WTS1. Split G. princeps luciferase complementation, luminescence, 4 h. inhibition, % at 4 µM. 360,000 compounds, 0.78% hits;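 active means inhibition above the mean inhibition across every tested compound plus 3 SD, cut at about 22% in these data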;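 further: 0% = DMSO only wells and the 100% control is not disclosed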
# Target sequence (Q00G26 whole entry, looked up): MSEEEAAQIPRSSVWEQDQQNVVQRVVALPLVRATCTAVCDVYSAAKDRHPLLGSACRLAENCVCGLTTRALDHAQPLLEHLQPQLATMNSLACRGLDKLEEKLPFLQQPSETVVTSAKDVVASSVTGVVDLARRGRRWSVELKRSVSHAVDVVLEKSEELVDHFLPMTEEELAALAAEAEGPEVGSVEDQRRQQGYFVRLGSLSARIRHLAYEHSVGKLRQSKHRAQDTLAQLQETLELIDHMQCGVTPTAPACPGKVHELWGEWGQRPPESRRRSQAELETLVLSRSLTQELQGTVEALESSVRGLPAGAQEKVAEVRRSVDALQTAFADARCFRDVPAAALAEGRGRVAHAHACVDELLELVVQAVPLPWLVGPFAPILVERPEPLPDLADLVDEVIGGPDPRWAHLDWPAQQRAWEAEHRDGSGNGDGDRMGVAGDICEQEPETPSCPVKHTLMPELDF
# Target sequence (Q8WTS1 whole entry, looked up): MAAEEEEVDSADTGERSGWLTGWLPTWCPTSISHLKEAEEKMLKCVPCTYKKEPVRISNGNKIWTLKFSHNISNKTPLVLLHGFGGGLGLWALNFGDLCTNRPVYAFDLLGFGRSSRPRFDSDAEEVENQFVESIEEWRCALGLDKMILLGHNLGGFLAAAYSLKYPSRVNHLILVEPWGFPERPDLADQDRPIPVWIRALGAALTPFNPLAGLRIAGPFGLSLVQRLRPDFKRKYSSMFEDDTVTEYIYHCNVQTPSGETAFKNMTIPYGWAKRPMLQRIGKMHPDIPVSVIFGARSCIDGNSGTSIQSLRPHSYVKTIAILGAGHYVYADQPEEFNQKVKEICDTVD
# LANA-H2A inh: blocks KSHV LANA binding to histone H2A/H2B; cell-free LANA-H2A/H2B peptide, fluorescence polarization; inhibition, % (test concentration not listed); 320,000 compounds, 0.6% hits; AID 2629; in the data active means inhibition mostly above about 10%, no sharp cut-off; inactive means mostly below about 6.7%
# Rtt109 Vps75: inhibitors of Candida albicans Rtt109/Vps75 histone acetyltransferase | 330,000 compounds, 0.16% hits | inhibition, % at 34.9 µM | purified Rtt109/Vps75, ThioGlo CoA-SH fluorescence, 4 h | Q5AAJ8;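 active means inhibition of at least 50% in every replicate; inconclusive means best replicate reaches 50% inhibition but some replicates fall short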
# rCAG binder: binds r(CAG) RNA repeats | r(CAG) RNA repeat, TO-PRO-1 dye displacement fluorescence | inhibition, % at 3 µM | 370,000 compounds, 1.3% hits;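 active means inhibition above the plate cutoff, the mean of all test compounds on that plate plus 3 SD, cut at about 35% in these data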;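 further: 0% = DMSO alone and 100% = 100 µM mitoxantrone as full dye displacement; higher means more dye released from RNA so lower well fluorescence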
# ALR inh: inhibitors of human sulfhydryl oxidase ALR; P55789; purified ALR, DTT oxidation, H2O2 HRP-luminol luminescence; inhibition, % (test concentration not listed); 290,000 compounds, 3.8% hits; AID 485317;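 active means mean replicate inhibition above about 79%, with every replicate also reaching it, limit read from the data; inconclusive means only one of the two criteria met; inactive means mean below limit and not every replicate reaching it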
# PRMT1 inh: PRMT1 (human) inhibition, primary screen | AID 652257 | recombinant PRMT1, activity-based probe fluorescence polarization | inhibition, % at 2.79 µM | 370,000 compounds, 1.3% hits | Q99873;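 active means inhibition above about 21% made by adding two undisclosed values, limit read from the data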
# rCAG binder conf: r(CAG) RNA repeat binding, confirmation; shares compounds with rCAG binder; TO-PRO-1 dye displacement fluorescence; inhibition, % at 3 µM; 4,300 compounds, 70% hits; AID 652065;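 active means inhibition above a per-plate cutoff, the mean inhibition of sample wells plus 3 SD, cut at about 35% in these data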;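 further: loss of TO-PRO-1 fluorescence as compound displaces dye from 1x1 AA loop RNA; 0% = DMSO only wells and 100% = 100 µM mitoxantrone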
# dCAG dye counter: disrupts DNA CAG TO-PRO-1 complex, flagging rCAG hits. shares compounds with rCAG binder. d(CAG) DNA oligo TO-PRO-1 dye displacement, fluorescence. inhibition, % at 3 µM. 4,300 compounds, 94% hits;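 active means inhibition above its plate's cutoff, the mean test-well inhibition plus 3 SD, cut at about 4.8% in these data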;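 further: 0% = DNA dye mix with DMSO and 100% = 100 µM mitoxantrone; hits displace the dye from DNA and so lower well fluorescence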
# Numbers without * were called inactive; ? = inconclusive; / = not tested or not shown. An excerpt weighted towards active compounds, which were near 5.9% of everything screened.
SMILES,ABHD5-PLIN5 inh,LANA-H2A inh,Rtt109 Vps75,rCAG binder,ALR inh,PRMT1 inh,rCAG binder conf,dCAG dye counter
CCc1ccc(Oc2c(Cl)cnn(-c3ccc(C)cc3)c2=O)cc1,/,/,/,/,/,3,/,/
COC(=O)[C@]12CCCCC=C1N(Cc1ccc3c(c1)OCO3)C(=O)[C@H](CC(=O)NCCCCc1ccccc1)C2,2,/,/,4,/,4,/,/
Cc1cc(-c2n[nH]c(=S)n2N=Cc2ccc(OCc3ccccc3)cc2)n[nH]1,/,/,/,35*,/,4,40*,9.8*
COc1ccc(C(=O)O)cc1NC(=S)NC(=O)/C=C/c1ccc(C(C)C)cc1,-1,2,15,57*,97*,-4,75*,40*
O=C(N/N=C/c1ccc(O)c(O)c1O)/C(=C/c1ccc([N+](=O)[O-])cc1)NC(=O)c1ccccc1,-6,1,?,66*,91*,24*,66*,32*
O=C(N/N=C/c1ccc(O)c([N+](=O)[O-])c1)C1CC1(c1ccccc1)c1ccccc1 (stereo not drawn),4,3,6,50*,-9,3,50*,19*
O=C(CSc1nc(O)cc(=O)n1-c1ccccc1)Nc1nc2ccccc2s1,9,3,-1,44*,99*,7,52*,19*
O=C(N/N=C/c1ccc(-c2ccc(S(=O)(=O)Nc3ncccn3)cc2)o1)c1cc2ccccc2cc1O,2,5,-9,82*,1,17,75*,39*
CC1CCc2c(sc(NC(=O)c3ccco3)c2C(=O)O)C1 (stereo not drawn),8,-16,-12,16,17,-1,/,/
CCCCC[C@@H]1C=C(C(=O)O)[C@H](c2ccc(C)cc2)N1S(=O)(=O)c1ccc(C)cc1,3,/,9,74*,/,3,53*,18*
O=C(CCN1CCCO1)N1CCCC(Nc2cccc(F)c2)C1 (stereo not drawn),-8,/,/,4,/,-3,/,/
CCC(CC)(CC(=O)Nc1cccc(/C=C/c2nc(C3CCC3)cs2)c1)C(=O)O,/,/,/,46*,/,-2,55*,18*
Cn1c(N)c(C(=O)N/N=C/c2ccccc2)sc1=S,-5,9,3,43*,22,-1,21,7.8*
CN(C)c1ccc(/C=N\Nc2ccccn2)cc1,3,1,1,0,?,-2,/,/
O=C(Cn1cc(COc2ccc(Cl)c(Cl)c2)nn1)NS(=O)(=O)c1ccccc1OC(F)(F)F,3,/,/,62*,/,3,48*,16*
COc1ccc(C(C)c2cc3c(cc2OCC(=O)O)OCO3)cc1 (stereo not drawn),/,/,/,10,/,0,/,/
COc1ccc(C(=O)O)cc1S(=O)(=O)Nc1cc(C(F)(F)F)ccc1N1CCCCC1,-1,/,/,46*,/,-2,32,7.1*
Nc1c(C(=O)Nc2ccc(S(=O)(=O)N3CCCC3)cc2)sc2nc3cc4c(cc3cc12)CCC4,-7,-466,14,38*,-1,11,31,16*
COc1ccc(Cl)c(NC(=O)C/C(C)=N/NC(=O)CCc2ccccc2)c1,15,-6,-10,37*,/,-1,3,0
O=C(COc1ccccc1Cl)Nc1ccc(C(=O)O)cc1NC(=O)COc1ccccc1Cl,0,2,7,67*,6,-1,53*,19*
CC1=C(C(=O)N(C(C)C)C(C)C)CC(CC(=O)NCCN2CCOCC2)C(=O)N1Cc1ccc(C(C)(C)C)cc1 (stereo not drawn),1,/,/,-1,/,2,/,/
Cc1ccc(S(=O)(=O)N2[C@@H](c3ccc(F)cc3)C(C(=O)O)=CC[C@H]2c2ccc(Cl)cc2)cc1,-6,0,-6,78*,17,4,69*,31*
Cc1noc(NS(=O)(=O)c2ccc(NC(=O)CS(=O)(=O)c3ccccc3)cc2)c1C,-7,-5,4,15,70,3,/,/
O=C1CC(NCc2ccco2)C(=O)N1CCc1ccccc1 (stereo not drawn),0,-1,5,2,-15,-1,/,/
C(=C\c1ccccc1)/CN1CCN(C(c2cc3ccccc3o2)c2nnnn2C2CCCCC2)CC1 (stereo not drawn),9,/,/,5,/,-3,/,/
SMILES,ABHD5-PLIN5 inh,LANA-H2A inh,Rtt109 Vps75,rCAG binder,ALR inh,PRMT1 inh,rCAG binder conf,dCAG dye counter
N/N=C(\c1ccccc1)c1cc(Cl)ccc1N,-4,2,-4,5,14,0,/,/
COc1ccc(S(=O)(=O)O)cc1P(=O)(c1ccccc1)c1ccccc1,0,3,-19,3,-8,1,/,/
COc1cccc(CNC(=O)[C@@H]2CCCN2C(=O)[C@H]2CCCCN2C(=O)c2cccs2)c1,1,/,/,-1,/,2,/,/
COc1cc(OC)c2c(O)c3c(=O)cc(C)oc3c(-c3c(OC)cc4cc5c(c(O)c4c3O)C(=O)CC(C)(O)O5)c2c1 (stereo not drawn),/,/,/,44*,/,-4,41*,22*
CCOC(=O)C1CCCN(S(=O)(=O)CCNC(=O)c2cccc(OC)c2)C1 (stereo not drawn),8,-6,-6,-6,-1,-2,/,/
O=C(c1cc(F)ccc1F)N1CCCC(c2nc(-c3cccs3)no2)C1 (stereo not drawn),/,/,/,1,/,3,/,/
O=C(NCc1ccccc1Cl)c1ccc2sc([C@@H]3O[C@H](CO)[C@H](O)[C@H](O)[C@H]3O)nc2c1,0,/,/,3,/,1,/,/
O=C(Nc1cc(C(=O)Nc2ccccc2C(=O)O)cc(C(=O)Nc2ccccc2C(=O)O)c1)c1ccccc1,6,5,43,77*,11,4,86*,61*
O=c1oc2c(-c3ccc([N+](=O)[O-])cc3)cc(O)cc2s1,-4,1,-2,40*,-6,78*,9,7.7*
C[C@@H]1COc2cccc(F)c2S(=O)(=O)N1C,/,/,/,1,/,-1,/,/
CCn1c(COc2ccc(C)cc2)nnc1SCC(=O)c1ccc(-c2ccccc2)cc1,/,/,/,7,/,0,/,/
Cc1cccc(C(=O)NNC(=O)c2cc3cc4ccccc4nc3s2)c1,3,-5,1,7,9,1,/,/
O=C(/C(=N/N=C/c1ccc(O)c(O)c1)c1ccccc1)c1ccccc1,1,1,3,37*,/,3,51*,27*
